“And” between values parts separate entries of the source, which are not always exact repeats. Equal entries are not always repeated. Records with an inconclusive call do not appear. Some structures have more than one record in an assay (separate samples or runs), and their calls can disagree. The source made the active and inactive calls. Unless noted, calls come from the whole dose curve.
Tests used:
[1] = Nuclear factor erythroid 2-related factor 2/antioxidant responsive element (Nrf2/ARE) small molecule agonists: qHTS cell viability counter screen in human keratinocytes (AID 1919968; active = well fitted curve in the direction sought with a large enough effect in the repeat runs; an effect the other way counts as inactive or inconclusive; note: nearly all actives have a fitted effect of over 55% in size)
Method in brief: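 KeratinoSens cells (HaCaT keratinocytes stably carrying an ARE-luciferase reporter) were seeded at 1,500 cells/well and rested 5 h at 37 C/5% CO2. They were then exposed to compounds in DMSO for 23 h. Viability was read by CellTiter-Fluor fluorescence after 1 h.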

[2] = Nuclear factor erythroid 2-related factor 2/antioxidant responsive element (Nrf2/ARE) small molecule agonists: luciferase reporter gene qHTS assay in human keratinocytes (AID 1919969); note: nearly all actives have a fitted effect of over 35% in size; note: potency is the fitted concentration of half-maximal effect
[3] = molecular target: Gonadotropin-releasing hormone receptor (Homo sapiens) (UniProt P30968); test: Human gonadotropin-releasing hormone receptor (GnRHR) small molecule agonists, calcium flux assay in GnRHR-HEK293 cells (AID 1920063); note: nearly all actives have a fitted effect of over 35% in size
Method in brief: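 HEK293 cells stably expressing human GnRHR were plated 18 h at 37 °C, loaded with calcium dye 1 h at 37 °C, then given compound in agonist mode; fluorescence (Ex/Em 480/540) read kinetically for 3 min at 1 s intervals.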

[4] = molecular target: KiSS-1 receptor (Homo sapiens) (UniProt Q969F8); test: Human kisspeptin (KISS1R) small molecule agonists, calcium flux assay in KISS1R-HEK293 cells (AID 1920064; active = well fitted curve in the direction sought with a large enough effect in the repeat runs; an effect the other way counts as inactive or inconclusive)
Method in brief: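 HEK293 cells stably expressing human KISS1R were plated 18 h at 37 °C, loaded with calcium dye for 1 h at 37 °C, then given compound by pin tool. Fluorescence (Ex/Em 480/540) was read kinetically for 3 min.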

[5] = G protein-coupled receptor (GPCR) small molecule agonists, calcium flux assay: HEK293 wild type cell line counter screen (AID 1920065)
Method in brief: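 Cells were plated and cultured 18 h at 37 C/5% CO2, then loaded with calcium dye for 1 h at 37 C. Compounds in DMSO were pin-transferred in agonist mode, and fluorescence (Ex/Em 480/540) was read kinetically for 3 min at 1 s intervals.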

[6] = p53 small molecule agonists, cell-based qHTS assay with human liver microsomes (AID 1963577)
Method in brief: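 p53RE-bla reporter cells were pre-incubated 5 h at 37 C, then treated with compounds plus human liver microsomes (0.5 mg/mL final) and NADPH (0.5 mg/mL final) for 16 h at 37 C. Beta-lactamase activity was read by LiveBLAzer fluorescence after 2 h at room temperature.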

[7] = p53 small molecule agonists, cell-based qHTS assay with rat liver microsomes (AID 1963578)
Method in brief: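 p53RE-bla cells were exposed to compounds together with rat liver microsomes (0.5 mg/mL final) and NADPH (0.5 mg/mL final) for 16 h at 37 C, then read by LiveBLAzer beta-lactamase fluorescence after 2 h at room temperature.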

[8] = p53 small molecule agonists, cell-based qHTS assay with human liver microsomes: qHTS cell viability counter screen (AID 1963579); note: nearly all actives have a fitted effect of over 45% in size
Method in brief: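 p53RE-bla cells (4,000/well) were pre-incubated 5 h at 37 C, then given compounds in DMSO plus human liver microsomes (0.5 mg/mL final) and NADPH (0.5 mg/mL final) for 16 h at 37 C. Viability was read by CellTiter-Glo luminescence.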

[9] = p53 small molecule agonists, cell-based qHTS assay with rat liver microsomes: qHTS cell viability counter screen (AID 1963580); note: nearly all actives have a fitted effect of over 45% in size; note: potency is the fitted concentration of half-maximal effect
Method in brief: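 In HCT-116 cells carrying a p53 response element-bla reporter, compounds were metabolically activated in situ by rat liver microsomes with NADPH over 16 h. Cell ATP content then served as the cytotoxicity measure.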

[10] = p53 small molecule agonists, cell-based qHTS assay: qHTS cell viability counter screen (AID 1963581); note: nearly all actives have a fitted effect of over 45% in size
Method in brief: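 p53RE-bla HCT-116 cells were exposed to compounds for 16 h at 37 C; after the beta-lactamase FRET read in the same wells, CellTiter-Glo was added and luminescence (intracellular ATP) read after 30 min at room temperature.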

[11] = p53 small molecule agonists, cell-based qHTS assay (AID 1963582; active = well fitted activation curve with a large enough effect in the signal ratio in the repeat runs, not every such curve was filed as active; the % refers to the signal ratio)
Method in brief: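 p53RE-bla beta-lactamase reporter cells rested 5 h at 37 C/5% CO2, then received compounds in DMSO by pin transfer and were incubated 16 h at 37 C. LiveBLAzer B/G FRET substrate was loaded for 2 h at room temperature before fluorescence reading.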

[12] = molecular target: 5-hydroxytryptamine receptor 2A (Homo sapiens) (UniProt P28223); test: 5-hydroxytryptamine receptor 2A (HTR2A) small molecule antagonists, cell-based qHTS assay (AID 1963586); note: nearly all actives have a fitted effect of over 45% in size; note: potency is the fitted concentration of half-maximal effect
Method in brief: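 Antagonist-mode intracellular calcium assay: DOI (4 nM) added after 5 min compound pre-incubation at room temperature to dye-loaded HTR2A-CHO cells. Fluorescence followed for 3 min, sampled every second.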

[13] = molecular target: 5-hydroxytryptamine receptor 2A (Homo sapiens) (UniProt P28223); test: 5-hydroxytryptamine receptor 2A (HTR2A) small molecule agonists, cell-based qHTS assay (AID 1963587); note: nearly all actives have a fitted effect of over 30% in size; note: potency is the fitted concentration of half-maximal effect
Method in brief: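 HTR2A-CHO cells, plated 18 h at 37 C/5% CO2, dye-loaded 1 h at 37 C; compounds in DMSO added by pin tool (agonist mode). Intracellular calcium flux read as kinetic fluorescence on FDSS over 2 min at 1 s intervals.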

[14] = molecular target: Muscarinic acetylcholine receptor M1 (Homo sapiens) (UniProt P11229); test: Cholinergic receptor muscarinic 1 (CHRM1) small molecule antagonists, cell-based qHTS assay (AID 1963588); note: nearly all actives have a fitted effect of over 40% in size; note: potency is the fitted concentration of half-maximal effect
Method in brief: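 CHRM1-CHO calcium-flux assay, antagonist mode. Cells were seeded 18 h, dye-loaded 1 h at 37 C and given compound for 5 min at RT, then acetylcholine was added at 50nM. FDSS fluorescence was read 3 min; 15 concentrations, three runs.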

[15] = molecular target: Muscarinic acetylcholine receptor M1 (Homo sapiens) (UniProt P11229); test: Cholinergic receptor muscarinic 1 (CHRM1) small molecule agonists, cell-based qHTS assay (AID 1963589); note: nearly all actives have a fitted effect of over 35% in size
Method in brief: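 CHO cells stably expressing human CHRM1, seeded 18 h at 37 C/5% CO2, dye-loaded 1 h at 37 C, then given compound in agonist mode; intracellular calcium fluorescence read kinetically at 1 s intervals. Fifteen concentrations, three independent runs.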

[16] = cAMP Responsive Elements (CRE) small molecule antagonists, cell-based qHTS assay (AID 1963591; active = well fitted inhibition curve with a large enough effect in the signal ratio in the repeat runs, not every such curve was filed as active; the % refers to the signal ratio)
Method in brief: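 CRE-bla HEK293T cells were plated 18 h at 37 °C/5% CO2, pinned with compound in DMSO, then stimulated with NKH477 at 0.25 uM final for 3 h. LiveBLAzer B/G FRET substrate was added and plates incubated 2 h at room temperature.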

[17] = molecular target: Beta-2 adrenergic receptor (Homo sapiens) (UniProt P07550); test: Adrenergic beta2 receptor (ADRB2) small molecule antagonists, cell-based qHTS assay (AID 1963592); note: nearly all actives have a fitted effect of over 50% in size; note: potency is the fitted concentration of half-maximal effect
Method in brief: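 Cells (CHO, stable ADRB2 overexpression) incubated 18-20hr at 37C; compounds added from DMSO; agonist mix (1nM isoproterenol, 100uM IBMX, 25uM Ro-20-1724) added; 0.5hr RT; d2-cAMP and anti-cAMP-cryptate added; 1hr RT; 665/615 nm read.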

[18] = molecular target: D(2) dopamine receptor (Homo sapiens) (UniProt P14416); test: Dopamine D2 receptor (DRD2) small molecule agonists, cell-based qHTS assay (AID 1963594); note: nearly all actives have a fitted effect of over 35% in size; note: potency is the fitted concentration of half-maximal effect
Method in brief: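 HEK293 cells stably expressing DRD2 were cultured 24 h at 37 C, then given Ro20-1724 (0.1 mM final) and compounds for 10 min at room temperature. NKH477 (200nM) was then added for 30 min. cAMP was read by HTRF.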

[19] = molecular target: D(2) dopamine receptor (Homo sapiens) (UniProt P14416); test: Dopamine D2 receptor (DRD2) small molecule antagonists, cell-based qHTS assay (AID 1963595; active = well fitted inhibition curve with a large enough effect in the signal ratio in the repeat runs, with a control signal flat; the % refers to the signal ratio; note: potency is the fitted concentration of half-maximal effect)
Method in brief: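 HTRF cAMP read-out at 665 and 620 nm emission (340 nm excitation). Antagonist mode: compounds were tested against 12 nM quinpirole in DRD2-HEK293 cells, with 200 nM NKH477 raising cAMP and 0.1 mM Ro20-1724 blocking its breakdown.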

[20] = cAMP Responsive Elements (CRE) small molecule agonists, cell-based qHTS assay (AID 1963590)
Method in brief: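 CRE-bla HEK 293T cells in DMEM with 10% dialyzed FBS, NEAA, pyruvate and 25 mM HEPES were plated 18 h at 37 C/5% CO2, then exposed to compounds in DMSO for 3 h before LiveBLAzer B/G FRET substrate addition.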

Measured: Potency

D(2) dopamine receptor (Homo sapiens), sequence (P14416 whole entry, looked up): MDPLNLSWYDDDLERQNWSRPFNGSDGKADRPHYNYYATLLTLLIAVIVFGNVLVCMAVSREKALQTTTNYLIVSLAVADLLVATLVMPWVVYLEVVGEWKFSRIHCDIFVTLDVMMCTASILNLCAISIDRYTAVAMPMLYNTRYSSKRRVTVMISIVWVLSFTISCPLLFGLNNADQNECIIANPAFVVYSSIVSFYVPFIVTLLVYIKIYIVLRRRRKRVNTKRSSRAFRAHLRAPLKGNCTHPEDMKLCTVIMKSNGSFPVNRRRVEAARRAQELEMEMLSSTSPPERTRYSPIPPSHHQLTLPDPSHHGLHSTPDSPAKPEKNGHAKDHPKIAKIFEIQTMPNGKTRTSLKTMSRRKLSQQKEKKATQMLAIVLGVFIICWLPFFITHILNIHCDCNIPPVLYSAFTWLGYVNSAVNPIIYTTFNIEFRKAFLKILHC
5-hydroxytryptamine receptor 2A (Homo sapiens), sequence (P28223 whole entry, looked up): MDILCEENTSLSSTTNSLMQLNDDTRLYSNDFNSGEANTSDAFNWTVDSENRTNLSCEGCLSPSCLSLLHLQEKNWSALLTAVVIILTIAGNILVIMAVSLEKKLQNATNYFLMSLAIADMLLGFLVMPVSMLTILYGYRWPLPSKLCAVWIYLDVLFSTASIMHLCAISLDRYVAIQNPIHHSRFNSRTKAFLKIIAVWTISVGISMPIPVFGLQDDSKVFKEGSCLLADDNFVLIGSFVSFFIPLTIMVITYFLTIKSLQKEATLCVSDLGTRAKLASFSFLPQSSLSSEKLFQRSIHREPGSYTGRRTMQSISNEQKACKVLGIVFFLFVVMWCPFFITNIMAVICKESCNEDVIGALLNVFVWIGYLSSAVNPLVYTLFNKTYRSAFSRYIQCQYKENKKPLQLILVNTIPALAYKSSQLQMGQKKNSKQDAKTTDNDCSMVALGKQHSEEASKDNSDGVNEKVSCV
Beta-2 adrenergic receptor (Homo sapiens), sequence (P07550 whole entry, looked up): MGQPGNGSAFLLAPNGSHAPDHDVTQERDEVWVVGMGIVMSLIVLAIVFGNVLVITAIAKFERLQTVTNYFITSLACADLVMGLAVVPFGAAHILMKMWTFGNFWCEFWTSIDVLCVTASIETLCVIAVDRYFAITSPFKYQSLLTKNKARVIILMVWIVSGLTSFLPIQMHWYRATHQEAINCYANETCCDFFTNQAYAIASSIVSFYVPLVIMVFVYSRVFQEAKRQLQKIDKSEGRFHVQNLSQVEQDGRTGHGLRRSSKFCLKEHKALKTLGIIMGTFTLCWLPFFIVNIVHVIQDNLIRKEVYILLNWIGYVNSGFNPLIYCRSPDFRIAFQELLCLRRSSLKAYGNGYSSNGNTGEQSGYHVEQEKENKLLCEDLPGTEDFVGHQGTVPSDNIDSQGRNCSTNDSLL
Muscarinic acetylcholine receptor M1 (Homo sapiens), sequence (P11229 whole entry, looked up): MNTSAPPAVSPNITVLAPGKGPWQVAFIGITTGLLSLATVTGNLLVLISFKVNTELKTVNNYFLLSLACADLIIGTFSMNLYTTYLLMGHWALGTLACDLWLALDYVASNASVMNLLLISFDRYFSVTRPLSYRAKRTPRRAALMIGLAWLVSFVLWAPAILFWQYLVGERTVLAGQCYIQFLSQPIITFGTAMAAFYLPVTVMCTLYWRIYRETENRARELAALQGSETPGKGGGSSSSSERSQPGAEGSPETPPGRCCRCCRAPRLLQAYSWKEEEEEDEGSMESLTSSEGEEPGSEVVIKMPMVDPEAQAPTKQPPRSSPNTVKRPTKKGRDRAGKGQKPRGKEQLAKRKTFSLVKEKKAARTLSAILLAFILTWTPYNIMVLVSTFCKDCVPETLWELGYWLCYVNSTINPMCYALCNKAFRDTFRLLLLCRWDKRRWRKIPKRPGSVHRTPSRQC
KiSS-1 receptor (Homo sapiens), sequence (Q969F8 whole entry, looked up): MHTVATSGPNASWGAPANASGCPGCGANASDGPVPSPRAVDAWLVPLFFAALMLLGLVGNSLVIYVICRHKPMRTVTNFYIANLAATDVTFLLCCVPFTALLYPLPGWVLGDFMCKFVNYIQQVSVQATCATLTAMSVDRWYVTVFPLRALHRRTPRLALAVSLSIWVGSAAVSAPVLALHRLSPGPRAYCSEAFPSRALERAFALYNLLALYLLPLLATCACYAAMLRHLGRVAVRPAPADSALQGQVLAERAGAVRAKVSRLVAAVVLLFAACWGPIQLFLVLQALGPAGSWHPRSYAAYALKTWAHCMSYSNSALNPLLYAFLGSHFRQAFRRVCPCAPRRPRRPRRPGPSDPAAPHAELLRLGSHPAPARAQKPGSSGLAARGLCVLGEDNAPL
Gonadotropin-releasing hormone receptor (Homo sapiens), sequence (P30968 whole entry, looked up): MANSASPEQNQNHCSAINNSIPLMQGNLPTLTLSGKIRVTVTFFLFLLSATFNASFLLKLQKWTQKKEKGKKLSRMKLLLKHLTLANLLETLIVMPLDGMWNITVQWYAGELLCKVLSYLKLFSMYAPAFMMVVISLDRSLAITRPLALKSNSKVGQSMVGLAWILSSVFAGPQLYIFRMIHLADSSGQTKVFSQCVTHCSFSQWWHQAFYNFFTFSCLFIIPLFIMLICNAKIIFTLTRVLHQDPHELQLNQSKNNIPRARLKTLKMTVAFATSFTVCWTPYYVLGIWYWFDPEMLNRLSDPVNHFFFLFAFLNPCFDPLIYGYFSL

C1CN(CCOCCN2CCOCC2)CCO1
not listed: [20]
inactive: all other assays above

O=C(Nc1ccc(Cl)cc1)Nc1ccc(Cl)c(Cl)c1
21.6 µM (active) and inactive: [2]
active: [17] 68.2 µM and 54.5 µM
48.6 µM (active) and inactive: [19]
not listed: [20]
inactive: all other assays above

CCOC(C)(C)C
not listed: [15]
inactive: all other assays above

O=C1CCCCCCCCCCCCCCCO1
not listed: [16] | [19]
inactive: all other assays above

O=c1cc(CO)occ1O
not listed: [20]
inactive: all other assays above

OC1(c2ccc(Cl)cc2)CCNCC1
not listed: [15] | [18]
inactive: all other assays above

COC(CC(C)CCCC(C)(C)O)OC (configuration not stated)
not listed: [16]
inactive: all other assays above

CC(=O)N[C@@H](Cc1ccc(O)cc1)C(=O)O
not listed: [15]
inactive: all other assays above

CCCCC/C=C/C=C/C=O
active: [2] 61.1 µM
not listed: [20]
inactive: all other assays above

O=C1NC(=O)[C@@]2(CCOc3ccc(F)cc32)N1
active: [12] 0.818 µM | [13] 3.01 µM | [18] 0.11 µM
not listed: [17] | [20]
inactive: all other assays above

C=CC(=O)NCOCC(C)C
not listed: [20]
inactive: all other assays above

O=c1c(-c2ccc(O)cc2)coc2cc(O)ccc12
active: [9] 10.1 µM | [12] 33.4 µM
not listed: [20]
inactive: all other assays above

NC(=O)NS(=O)(=O)c1ccc(Cl)cc1
not listed: [20]
inactive: all other assays above

CCCC(O)C(O)CO (configuration not stated)
not listed: [16]
inactive: all other assays above

CC(C)(c1ccccc1)c1ccc(Nc2ccc(C(C)(C)c3ccccc3)cc2)cc1
not listed: [20]
inactive: all other assays above

C1CCCC1
not listed: [20]
inactive: all other assays above

CCN1CCc2nc(N)oc2CC1
active: [18] 26.6 µM
not listed: [13]
inactive: all other assays above

CC(C)CCCCCOC(=O)CCS
not listed: [12]
inactive: all other assays above

COc1ccccc1NC(=O)CC(C)=O
not listed: [13] | [19]
inactive: all other assays above

CC(C)CCCO
not listed: [12]
inactive: all other assays above

C=CCc1cc(OC)c(O)c(C(=O)NCCO)c1
not listed: [13] | [18]
inactive: all other assays above

CO[Si](C)(C)OC
not listed: [12]
inactive: all other assays above

CC(C)N=C(N)/N=C(\N)Nc1ccc(Cl)cc1
not listed: [13] | [14] | [18] | [20]
inactive: all other assays above

CCC(C)c1ccccc1 (configuration not stated)
not listed: [13] | [14]
inactive: all other assays above

CC(C)c1cccc(C(C)C)c1N
not listed: [13]
inactive: all other assays above

COc1cc(C(=S)N2CCOCC2)ccc1O
not listed: [12] | [18]
inactive: all other assays above

CC(C)C1CCC(O)CC1 (configuration not stated)
not listed: [12]
inactive: all other assays above

C=C(C)[C@H]1CC=C(C)CC1
not listed: [13] | [16] | [18] | [19]
inactive: all other assays above

CCCOC(C(=O)OC1CCN(C)CC1)(c1ccccc1)c1ccccc1
active: [2] 10.6 µM | [14] 0.729 µM
not listed: [13] | [17]
inactive: all other assays above
